Only a selection was taken, and hits are over-represented in it overall.
mHTT-CaM PPI inh: inhibitors of human mutant huntingtin-calmodulin interaction. P42858. AlphaScreen His-mHTT/GST-CaM binding, luminescence. inhibition, % at 15 µM. actives 3.6% (n = 190,000). AID 1671202;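 further: 0% = both proteins with DMSO and 100% = one protein alone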
Pf apPOL inh: Pf-apPOL DNA polymerase inhibition | Recombinant Pf-apPOL, molecular beacon fluorescence, 1.5 h | inhibition, % at 10 µM | actives 0.25% (n = 210,000) | AID 1794808
* = called active by the depositor; x = no result given. No stated cut-off is given here; in the data, active means inhibition above about 50%; inactive means the rest.

SMILES	mHTT-CaM PPI inh	Pf apPOL inh
N#CC1=C(N)n2c(s/c(=C\c3ccc([N+](=O)[O-])cc3)c2=O)=C(C#N)C1c1ccc([N+](=O)[O-])cc1 (stereo unspecified)	14	-6
CN(C)c1ccc(NC(=O)CN2CCC(c3nc(-c4ccccc4Cl)no3)CC2)cc1	66*	-2
CC(=O)N1CCc2cc(Br)cc(S(=O)(=O)NCCC3=CCCCC3)c21	0	-1
Nc1nc(NC(=O)c2ccc(F)cc2)nn1-c1ccccc1	0	65*
Cc1ccccc1NC(NC(=O)c1cc([N+](=O)[O-])cc([N+](=O)[O-])c1)C(Cl)(Cl)Cl (stereo unspecified)	53*	-2
COC(=O)c1scc(C)c1NN=Cc1c(F)cccc1Cl	x	-12
O=[N+]([O-])c1cc2c(cc1CNc1ccc3c(c1)CCC3)OCO2	81*	-7
Cc1ccc(-c2c(C(=O)NCCN3CCN(c4ccccc4)CC3)oc(=O)c3ccccc23)cc1	54*	-1
O=C(c1noc2c1CCCCC2)N(Cc1ccco1)C1CCCC1	-6	-2
Cc1ccc(C(O)C#CC23CC4CC(CC(C4)C2)C3)o1 (stereo unspecified)	87*	3
O=C(c1ccc(Cl)cc1)N1N=C(c2ccccc2)CC1(O)C(F)(F)F (stereo unspecified)	54*	-10
Cc1ccc(NC(=O)NCCC2CCN(S(=O)(=O)c3ccccc3)CC2)cc1F	33	0
Cc1ccc(C(=O)N2CCCn3nc(-c4cccs4)cc3C2)s1	4	-3
CC1=NS(=O)(=O)c2cccnc2N1c1ccc(C)c(F)c1	-8	-2
Cc1ccccc1CN1CCc2nc(N3CCN(c4ccccc4F)CC3)ncc2C1	11	-2
CC(C)c1ccc(OCC(=O)Nc2nnc(-c3ccc(Br)o3)o2)cc1	52*	37
COc1ccc(C)c2sc(N(CCCN(C)C)C(=O)c3nc4ccccc4s3)nc12	1	-1
COc1ccccc1C=C1Oc2c(ccc3c2CN(c2ccc4c(c2)OCCO4)CO3)C1=O	28	-4
Cc1ccc(C)c(S(=O)(=O)NCCC2CCN(C(=O)c3ccc(F)cc3)CC2)c1	61*	2
O=C(NCc1ccccc1Cl)C1CCN(C(=O)Nc2cccs2)CC1	58*	-6
Cc1nnc(NC(=O)c2ccc(S(=O)(=O)N3CCCC(C)C3)cc2)o1 (stereo unspecified)	24	-4
COc1ccc(C(=O)N2CCCC(c3ccnc(Nc4cccc(F)c4)n3)C2)c(OC)c1 (stereo unspecified)	-8	-5
Cc1ccccc1NC(=O)N1CC2CCCN2c2ccccc21 (stereo unspecified)	61*	-2
CCN(CC)c1ncc2c(n1)CCC(C(=O)NCc1ccncc1)C2 (stereo unspecified)	7	-5
CCNc1cc(N2CCCC(CCC(=O)Nc3ccc4c(c3)OCCO4)C2)ncn1 (stereo unspecified)	19	-5
SMILES	mHTT-CaM PPI inh	Pf apPOL inh
COc1ccc(-c2nc3n(n2)C(c2ccccc2)C2=C(CC(C)(C)CC2=O)N3)cc1 (stereo unspecified)	52*	-4
CC(C)(C)N=C1Nc2ccccc2CNC12CCN(C(=O)c1ccsc1)C2 (stereo unspecified)	16	-7
CNC(=O)C(C1CCCC1)N1CCN(C(=O)c2ccc(Cl)c(Cl)c2)CC1 (stereo unspecified)	-1	-3
COc1ccc(C2=NC3(CCNCC3)NC(c3cc(Br)ccc3O)C2)cc1 (stereo unspecified)	71*	-2
O=C(CSc1nc(-c2ccccc2)cc(-c2ccccc2)n1)N=C1NC(=O)CS1	61*	8
Cc1nnsc1-c1onc(C)c1C(=O)ON=C(N)c1cc(C(F)(F)F)cc(C(F)(F)F)c1	x	5
Cc1cccc(Sc2nccnc2N2CCCC(C(=O)NCCN3CCOCC3)C2)c1 (stereo unspecified)	10	-4
Cc1cccc(C(=O)N2CCN(C(=O)c3cccc(C)c3)CC2)c1	-11	0
C=C(C)COc1cc2oc(C)c(-c3ccc4c(c3)OCCCO4)c(=O)c2cc1CC	-10	-5
CCC(=O)NCCc1csc(C2CCCN(C(=O)c3ccc(Cl)cc3)C2)n1 (stereo unspecified)	-2	-3
O=c1cc(-c2ccccc2)[nH][nH]1	100*	-6
Cc1ccc(C(=O)O)cc1-c1ccc(/C=C/[N+](=O)[O-])o1	30	8
COc1ccc(Cl)cc1NC(=O)N1CCC2(CC1)Nc1ccccc1-n1cccc12	32	-6
CCCCOc1ccc2c(c1)C(=O)c1cc(OCCCC)ccc1-2	7	-3
COc1ccc(-c2[nH]ncc2-c2ccc(Cl)cc2)c(O)c1	69*	-4
O=C(CSc1cccc2cccnc12)NCc1ccccc1	1	7
O=C(Nc1ccccc1O)c1cccc([N+](=O)[O-])c1	-1	4
COc1ccc(-c2ccc(CN3C(CC(C)C)C(=O)N(Cc4cn(CCC5OCCO5)nn4)CCS3(=O)=O)cc2)cc1OC (stereo unspecified)	21	-8
Cc1cccc(N(CC(=O)Nc2ccc(F)cc2)S(=O)(=O)c2ccccc2)c1C	100*	32
COc1cccc(C(NC(=O)c2ccccc2)c2ccc3cccnc3c2O)c1 (stereo unspecified)	100*	0
COc1ccc([N+](=O)[O-])cc1NC(=O)c1nn(-c2ccccc2OC)c(=O)c2ccccc12	-8	5
CC(=O)N1N=C(c2c(-c3ccccc3)c3cc(Cl)ccc3[nH]c2=O)CC1c1ccc(Cl)cc1 (stereo unspecified)	100*	-6
Cc1ccc(N2NC(=O)/C(=C\c3ccc(Cl)cc3Cl)C2=O)cc1Cl	90*	4
Cc1cccc(-c2cc3n(n2)CCCN(C(=O)COc2ccc(Cl)cc2)C3)c1	83*	3
COc1ccccc1NC1=CC(=NS(=O)(=O)c2ccccc2)c2ccccc2C1=O	94*	3
SMILES	mHTT-CaM PPI inh	Pf apPOL inh
COc1ccc(C2C(C(=O)c3ccco3)=C(O)C(=O)N2c2nnc(C)s2)cc1OC (stereo unspecified)	1	-4
COc1cccc2c1OCC(=O)N(c1ccc(C(N)=O)cc1)C2	-4	-1
Cc1ccc([C@H]2C[C@H](O)[C@@H](n3cc(-c4ccc(F)cc4)nn3)CN2Cc2cccs2)cc1	8	-3
Cc1ccc(Nc2c(C(=O)NCc3ccc(F)cc3)cnc3c2c(C)nn3C)cc1	94*	-4
CC(=O)Nc1ccc(N2C(=O)/C(=C/c3ccc(Cl)cc3)C=C2c2ccccc2)cc1	31	-1
O=c1[nH]c2ccc(Br)cc2c(-c2ccccc2)c1NS(=O)(=O)c1ccccc1	98*	21
CCN(CC)c1cc(C)c2cc(NC(=O)/C=C/c3ccc4c(c3)OCO4)ccc2n1	20	-8
Cc1nc(-c2ccc(OCc3c(F)cccc3F)cc2)no1	-10	-4
CSc1ccc(C2Oc3ccccc3C3=C2C(c2cccs2)n2ncnc2N3)cc1 (stereo unspecified)	38	-5
COc1ccc2c(c1)OC(=Cc1cccc(OC)c1OC)C2=O	5	2
Cc1nc2ccccc2c2c1C(=O)N(c1ccc(Cl)cc1F)C2=O	16	6
CCCC1=NN(c2ccccc2)C(=O)/C1=C/c1cc(OC)c(OC)cc1Cl	5	-4
Cc1ccc(C2CC(c3cccs3)=NN2C(=O)CN(C)C(=O)C2CCCC2)cc1 (stereo unspecified)	61*	-1
CCc1ccc(OCC(=O)N2CCCCC2CCN2CCCCCC2)cc1 (stereo unspecified)	-3	-13
CC(=O)c1ccc(NS(=O)(=O)c2cc(Cl)ccc2Cl)cc1	1	-4
Cc1ccc2c(c1C)NC(c1ccc([N+](=O)[O-])cc1)C1CC=CC21 (stereo unspecified)	62*	0
COc1cccc(N2CCN(C(=O)c3ccccc3)C(C)C2=O)c1 (stereo unspecified)	-4	-3
O=C(Nc1cccc(Cl)c1)c1cc(-c2ccc(Br)cc2)on1	0	-3
COc1ccc2c(c1)c(=O)oc1cc3occ(-c4ccc(Cl)cc4)c3cc12	5	1
COc1ccc(C)cc1NC(=O)N1CC=C(c2cn(C(C)C)c3ncccc23)CC1	53*	-4
